# Reference: PubChem BioAssay
# The source made the active and inactive calls.
# Tests used:
# Albumin (Bos taurus) = Albumin (Bos taurus) (UniProt P02769); experiment: compounds binding labelled BSA control protein – biochemical, small-molecule microarray, Alexa647 label, 635/667 nm fluorescence, artefact control for SMM control protein annotation, profiling panel (AID 1118); settings: BSA-A647 binding, fluorescence 635 nm, higher = more signal;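 further: score merges 667 nm emission intensity and signal-to-noise per printed compound spot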
# Chain of Albumin (Bos taurus) (P02769 whole entry, looked up): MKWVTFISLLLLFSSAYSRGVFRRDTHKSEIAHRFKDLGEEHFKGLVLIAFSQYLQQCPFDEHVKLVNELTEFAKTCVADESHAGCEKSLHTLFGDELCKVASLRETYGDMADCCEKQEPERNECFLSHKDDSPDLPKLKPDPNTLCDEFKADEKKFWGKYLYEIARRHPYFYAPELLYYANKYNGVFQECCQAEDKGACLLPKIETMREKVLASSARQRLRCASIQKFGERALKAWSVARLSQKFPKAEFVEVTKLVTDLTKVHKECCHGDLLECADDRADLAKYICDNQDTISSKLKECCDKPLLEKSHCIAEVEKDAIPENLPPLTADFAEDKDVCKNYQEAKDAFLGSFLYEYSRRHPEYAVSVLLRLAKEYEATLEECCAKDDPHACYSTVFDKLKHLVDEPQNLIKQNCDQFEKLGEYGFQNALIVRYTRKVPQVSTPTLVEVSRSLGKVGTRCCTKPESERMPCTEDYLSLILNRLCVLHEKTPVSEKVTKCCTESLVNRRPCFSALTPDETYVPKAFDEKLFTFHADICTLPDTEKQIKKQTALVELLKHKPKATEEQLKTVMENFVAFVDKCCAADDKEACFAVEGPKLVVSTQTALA
# [1] = probe aXIP binding to arrayed compounds – biochemical, NeuroSMM set, 635/667 nm fluorescence, primary screen (AID 1119); settings: small-molecule microarray, higher = more signal, called active from +8 up or from −8 down;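 further: probe is the protein aXip251-270 applied at 1 µg/mL to compound-printed slides; binding of probe to printed compounds measured as 667 nm fluorescence plus signal to noise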
# [2] = probe aNOTCH3 binding on compound microarray – biochemical, small-molecule microarray, 635/667 nm fluorescence, primary screen (AID 1120); settings: higher = more signal;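 further: probe is a biotin-tagged antibody raised against NOTCH3 rather than NOTCH3 protein; score merges spot fluorescence near 667 nm with spot signal to noise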
# [3] = probe aNOTCH2 binding on compound microarray – biochemical, small-molecule microarray, 635/667 nm fluorescence, primary screen (AID 1121); settings: higher = more signal;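 further: score merges feature fluorescence read at 667 nm with its signal to noise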
# [4] = biological target: Carbonic anhydrase 2 (Homo sapiens) (UniProt P00918); experiment: compounds binding carbonic anhydrase 2 – biochemical, small-molecule microarray, Alexa647-labelled CAII, profiling panel (AID 1122); settings: CAII-A647 binding fluorescence, higher = more signal
# [5] = COS7 lysate on small-molecule microarray, probe aHis, 635 nm (AID 1123); settings: COS7 cell lysate, fluorescence, higher = more signal;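 further: z-score combines 667nm fluorescence intensity with signal-to-noise per printed compound spot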
# [6] = probe aLAP1 signal on lysate-treated microarray – cell lysate, small-molecule microarray, COS7 lysate, primary screen (AID 1124); settings: probe aLAP1, fluorescence, higher = more signal;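 further: lysate comes from COS7 cells expressing LAP1 and is applied at 0.3 µg/mL; score merges spot fluorescence near 667 nm with signal-to-noise over triplicate slides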
# Sam68 (KHDRBS1) = experiment: compounds binding KHDRBS1 protein – biochemical, small-molecule microarray, 635 nm fluorescence, primary screen (AID 1125); settings: higher = more signal;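 further: score merges 667 nm channel intensity with signal to noise over triplicate slides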
# [7] = system: Chordin-like protein 2 (CHRDL2); experiment: compounds binding chordin-like 2 – biochemical, small-molecule microarray, 635 nm fluorescence, primary screen (AID 1126); settings: fluorescence 635 nm, higher = more signal;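 further: printed compound slides probed with Chrdl2 protein at 4 µg/mL for 1 h at 4 C; score merges 667 nm emission intensity with signal to noise over three replicate slides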
# [8] = biological target: Concanavalin-A (Canavalia ensiformis) (UniProt P02866); experiment: compounds binding concanavalin A lectin – biochemical, small-molecule microarray, Alexa647 label, 635 nm, artefact control for SMM control protein annotation, primary screen (AID 1127); settings: ConA-A647 binding fluorescence, higher = more signal;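 further: z combines 667 nm emission intensity with signal-to-noise across three replicate slides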
# Chain of Concanavalin-A (Canavalia ensiformis) (P02866 whole entry, looked up): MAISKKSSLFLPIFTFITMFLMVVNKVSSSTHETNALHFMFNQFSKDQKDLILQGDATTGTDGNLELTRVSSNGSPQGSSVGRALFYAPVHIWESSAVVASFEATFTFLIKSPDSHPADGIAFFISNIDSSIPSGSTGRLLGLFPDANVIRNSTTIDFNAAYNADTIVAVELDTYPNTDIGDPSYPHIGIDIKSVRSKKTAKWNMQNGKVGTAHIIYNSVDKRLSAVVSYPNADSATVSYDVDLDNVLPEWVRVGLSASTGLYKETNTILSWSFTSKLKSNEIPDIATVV
SMILES,composite z-score (Albumin (Bos taurus)),composite Z-score [1],composite z-score [2],composite z-score [3],composite z-score [4],composite z-score [5],composite z-score [6],composite z-score (Sam68 (KHDRBS1)),composite z-score [7],composite z-score [8]
NC(=O)NCC#Cc1ccc2c(c1)[C@]1(C(=O)N2)[C@H](C(=O)N2CCCCCCC2)[C@H]2C(=O)O[C@H](c3ccccc3)[C@H](c3ccccc3)N2[C@@H]1c1ccc(OCCO)cc1,-0.946,-0.397 (inactive),1.29,0.683,0.336,1.6,0.864,1.32,1.09,0.987
CCCCC=C[C@@H](NC(=O)c1ccc(C(=O)OC)cc1)c1ccccc1,0.924,-0.213 (inactive),0.313,-0.171,0.235,1.81,0.327,1.15,-0.14,0.887
O=C1O[C@H](c2ccccc2)[C@H](c2ccccc2)N2[C@H]1[C@@H](C(=O)O)[C@]1(C(=O)Nc3ccc(C#CC4(O)CCCCCC4)cc31)[C@H]2c1ccc(OCCO)cc1,0.906,-0.0503 (inactive),0.0876,-0.0727,0.672,2.58,0.78,1.29,-0.862,1.06
Cc1cc(C)c(C(O)C2C=CC3C(=O)N(c4ccccc4)C(=O)C3N2Nc2ccc(C#N)cc2)c(C)c1 (stereo not given),1.07,0.902 (inactive),0.0649,0.115,0.743,3.02,0.629,1.35,-0.183,1.19
CC(=O)Nc1cc(Br)ccc1C(=O)O,0.782,-0.705 (inactive),-0.0142,-0.0502,0.363,0.385,-0.0197,0.402,-0.421,0.984
O=C1C2C=CC(C(O)c3ccc(B(O)O)cc3)N(Nc3ccccc3)C2C(=O)N1c1ccccc1 (stereo not given),0.764,0.387 (inactive),0.127,-0.0438,0.793,0.408,-0.0389,-0.346,-0.0149,-0.874
CC(C)c1ccc(NN2C(C(O)c3c(F)cccc3Cl)C=CC3C(=O)N(c4ccccc4)C(=O)C32)cc1 (stereo not given),0.913,-0.193 (inactive),0.704,0.395,0.187,2.26,0.584,1.14,-0.297,1.11
COCCOC(=O)N1C(=O)[C@@]2(c3cc(C#CCNC(N)=O)ccc31)[C@H](C(=O)N1CCc3cc(OC)c(OC)cc3C1)[C@H]1C(=O)O[C@H](c3ccccc3)[C@H](c3ccccc3)N1[C@@H]2c1ccc(OCCO)cc1,-0.717,0.202 (inactive),0.289,-0.186,0.225,0.423,0.406,0.398,0.286,1.09
C=C[C@H](COC(C)=O)N(Cc1ccc(OC(C)=O)c(OC)c1)S(=O)(=O)c1ccc(Br)cc1,0.777,0.365 (inactive),0.223,0.272,0.512,0.987,0.509,0.988,0.771,1.04
O=C1C2C=CC(C(O)c3ccc(F)cc3)N(Nc3ccccc3)C2C(=O)N1c1ccccc1 (stereo not given),0.843,0.121 (inactive),0.189,0.0449,0.734,2.88,-0.364,0.654,-0.527,-0.398
CCOC(=O)C[C@H]1[C@H](OC(=O)c2ccc(C(=O)c3ccccc3)cc2)[C@@H](NC(=O)C2CCCCC2)c2cc(OCCCO)ccc2N1C(=O)c1ccccc1,0.473,0.599 (inactive),0.369,-0.132,0.159,1.54,0.297,1.31,-0.047,0.799
CCOC(=O)C1=C[C@@H](CC)N(S(=O)(=O)c2ccc(C)cc2)[C@H]1c1ccccc1,0.874,0.339 (inactive),0.0539,0.0572,0.526,1.35,0.83,1.29,0.0777,1.1
COC(=O)[C@@]1(Cc2ccccc2)[C@H]2c3cc(C(=O)N4CCCC4)n(Cc4ccc(C)o4)c3C[C@H]2CN1C(=O)c1ccccc1,0.905,-0.56 (inactive),0.415,0.0263,0.787,0.597,0.487,0.17,-0.589,-0.289
CC(=O)NCCCC[C@@H]1NC(=O)[C@@H]2C[C@H](C(=O)NCCCCN(C)C)[C@H](c3ccc(O)cc3)N2C1=O,-0.503,0.48 (inactive),-0.292,-0.14,-0.0303,-0.089,0.765,-0.781,0.46,-0.612
C=CC[C@@]1(C(=O)N2CCOCC2)N=C(c2ccc(OCCCO)cc2)O[C@@H]1c1ccccc1N=[N+]=[N-],0.872,-0.885 (inactive),0.364,0.0753,0.419,2.43,1,1.29,-0.142,1.09
O=C(O)[C@@]1(Cc2ccccc2)N=C(c2ccc(OCCCO)cc2)O[C@H]1c1ccccc1,0.32,-0.419 (inactive),-0.0932,-0.147,0.529,1.29,-0.183,0.499,-1.15,0.649
N#Cc1ccc(NN2C(C(O)c3ccc([N+](=O)[O-])cc3)C=CC3C(=O)N(c4ccccc4)C(=O)C32)cc1 (stereo not given),0.552,0.156 (inactive),0.0847,0.181,0.758,2.75,0.833,1.3,0.0881,0.647
C=CCNC(=O)[C@H]1[C@@H]2C(=O)O[C@@H](c3ccccc3)[C@@H](c3ccccc3)N2[C@@H](c2ccc(O)cc2)[C@]12C(=O)N(C(=O)OCCOC)c1ccc(C#CCCO)cc12,0.534,-0.228 (inactive),-0.155,-0.0942,0.701,2.1,0.881,1.08,-0.445,0.903
CCOC(=O)C[C@H]1[C@H](OC(=O)c2ccccc2-c2ccccc2)[C@@H](NC(=O)c2ccc3ccccc3c2)c2cc(OCCCO)ccc2N1C(=O)c1ccc2ccccc2n1,0.43,-0.666 (inactive),0.172,-0.14,0.124,0.806,-0.106,0.744,-0.0077,0.406
O=C1OCCC/C=C\[C@H]2OC34C=CCN(Cn5nnc6ccccc65)C(=O)[C@H]3N(CCCCCO)C(=O)[C@@H]4C12 (stereo not given in full),0.743,-0.263 (inactive),-0.267,-0.14,0.881,0.0505,-0.477,-0.445,-0.977,-0.702
COCC(=C=CC[C@H](O)c1ccc(OCCO)cc1)C[C@H](O)c1cc(Cl)cc(Cl)c1O,-0.679,-0.566 (inactive),0.114,-0.122,0.718,-1.65,0.359,1.17,0.923,0.661
O=C(CCN1CCOCC1)c1cccc(O)c1,0.379,0.989 (inactive),0.324,0.0292,0.634,0.973,0.629,0.922,1.48,0.767
CC(=O)NCCCC[C@@H]1NC(=O)[C@@H]2C[C@H](C(=O)NCCCCCCNC(=O)CS)[C@H](c3ccc(O)cc3)N2C1=O,-0.0424,-0.202 (inactive),-0.256,-0.129,0.597,0.846,0.386,0.464,-0.573,0.647
COc1ccc([Si](C)(C)[C@@H]2[C@@H](CCn3cc([C@H](O)c4ccccc4)nn3)O[C@]3(C(=O)N(Cc4ccc(N5C(=O)c6cccc7cccc5c67)cc4)c4ccccc43)[C@H]2C)cc1,0.033,-0.196 (inactive),-0.13,-0.155,0.403,0.791,0.017,0.268,-0.177,-0.13
C=CC(=C)C1=CCO[C@@H]1[C@H]1CCCN1S(=O)(=O)c1ccccc1[N+](=O)[O-],0.656,0.0499 (inactive),0.117,-0.0926,0.481,0.158,-0.262,0.471,1.04,1.1
CO[C@H]1O[C@H](CO)[C@@H](OC(=O)Nc2ccc(Oc3ccccc3)cc2)[C@H](OC(=O)Nc2ccccc2)[C@H]1OC(=O)Nc1ccccc1,0.832,0.914 (inactive),0.295,-0.0064,0.467,2.09,-0.0652,1.3,-0.0078,1.16
C=C(C(=O)CC[C@H](OC(C)=O)c1ccc(OCCO)cc1)C(C)C,0.531,0.277 (inactive),0.0569,-0.132,0.708,0.354,1.15,0.564,0.615,0.846
CCOC(=O)C[C@H]1[C@H](OC(=O)Cc2ccc3c(c2)OCO3)[C@@H](NC(=O)C2CCCCC2)c2cc(OCCCO)ccc2N1C(=O)Cc1ccc(OC)cc1,0.343,-0.145 (inactive),0.369,-0.0993,0.231,0.557,0.366,1.15,0.107,0.343
C=CCC(OC(C)=O)[C@@H]1[C@@H](N(Cc2cccc3ccccc23)C(=O)c2ccc(C)cc2)c2cc(OCCCO)ccc2N1C(=O)Cc1ccc(OC)cc1 (stereo not given in full),0.15,-0.858 (inactive),0.114,-0.127,0.112,0.223,-0.0098,0.175,0.352,0.0517
Cc1ccc(S[C@]2(C(=O)NC3CC3)CC(=O)N(Cc3ccccc3)[C@@H]2c2ccc(CO)cc2)cc1,0.391,0.225 (inactive),-0.284,0.125,0.27,2.78,0.677,-0.664,-1.49,-0.788
